This is an account of results in paper PMC7862700, “An all-to-all approach to the identification of sequence-specific readers for epigenetic DNA modifications on cytosine”.

Common to all, as to experiment: DAPPL (digital affinity profiling via proximity ligation, sequencing); 10 mM Tris-HCl pH 7.5, 50 mM NaCl, 1 mM DTT, 4% glycerol, room temperature, 30 min; GST-TFs on glutathione beads, 16-mer random dsDNA library, 0.1% formaldehyde crosslink after washing; high values mean tight binding
One assay deals with T1, FEV (Homo sapiens, UniProt Q99581 1-238).
T1 sequence: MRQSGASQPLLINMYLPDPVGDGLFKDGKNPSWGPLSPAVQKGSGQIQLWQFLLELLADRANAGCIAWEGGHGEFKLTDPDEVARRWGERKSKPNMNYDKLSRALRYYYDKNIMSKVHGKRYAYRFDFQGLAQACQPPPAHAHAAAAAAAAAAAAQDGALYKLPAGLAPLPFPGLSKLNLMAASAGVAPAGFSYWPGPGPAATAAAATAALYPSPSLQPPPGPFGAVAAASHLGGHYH
The conditions noted are these: protein: recombinant; tags: N-terminal GST; dsDNA, one strand shown. In outline:
(§1)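 Beads coated with glutathione captured GST-fused human transcription factors that had been expressed in yeast, and the factors were then given DNA barcodes and pooled with a tag-only sample. The pools were incubated with 200 nmole of a random double-stranded 16-mer DNA library in Tris/NaCl/DTT/glycerol buffer for 30 min at room temperature, washed, crosslinked with 0.1% formaldehyde and proximity-ligated with BsaI/T4 ligase at 37 °C for 1 h. PCR amplification and Illumina NextSeq500 sequencing came last. Binding signal is each hexamer's read frequency for a factor divided by its frequency for the tag-only sample.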

For the next assay, the target named is ETV5 (Homo sapiens, UniProt P41161 1-510). The conditions noted are these: protein: recombinant; tags: N-terminal GST; dsDNA, one strand shown. In outline:
as §1

A further assay has as its target HSF1 (Homo sapiens, UniProt Q00613 1-529). The conditions noted are these: protein: recombinant; tags: N-terminal GST; chain copies: 3; dsDNA, one strand shown. The procedure, abridged:
as §1

A further assay concerns the target T2, SPIC (Homo sapiens, UniProt Q8N5J4 1-248).
T2 sequence: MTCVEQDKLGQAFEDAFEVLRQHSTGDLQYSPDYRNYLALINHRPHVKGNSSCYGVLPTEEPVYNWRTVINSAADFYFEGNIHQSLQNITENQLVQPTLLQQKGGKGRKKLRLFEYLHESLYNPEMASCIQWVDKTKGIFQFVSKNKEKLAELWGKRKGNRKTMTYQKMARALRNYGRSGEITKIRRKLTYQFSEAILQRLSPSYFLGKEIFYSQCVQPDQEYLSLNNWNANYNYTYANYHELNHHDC
The conditions noted are these: protein: recombinant; tags: N-terminal GST; dsDNA, one strand shown. In outline: as §1

Another assay has as its target ELF4 (Homo sapiens, UniProt Q99607 1-663). To be noted: protein: recombinant; tags: N-terminal GST; dsDNA, one strand shown. The procedure, abridged:
as §1

The target in a further assay is T3, ELK4 (Homo sapiens, UniProt P28324-2 1-405).
T3 sequence: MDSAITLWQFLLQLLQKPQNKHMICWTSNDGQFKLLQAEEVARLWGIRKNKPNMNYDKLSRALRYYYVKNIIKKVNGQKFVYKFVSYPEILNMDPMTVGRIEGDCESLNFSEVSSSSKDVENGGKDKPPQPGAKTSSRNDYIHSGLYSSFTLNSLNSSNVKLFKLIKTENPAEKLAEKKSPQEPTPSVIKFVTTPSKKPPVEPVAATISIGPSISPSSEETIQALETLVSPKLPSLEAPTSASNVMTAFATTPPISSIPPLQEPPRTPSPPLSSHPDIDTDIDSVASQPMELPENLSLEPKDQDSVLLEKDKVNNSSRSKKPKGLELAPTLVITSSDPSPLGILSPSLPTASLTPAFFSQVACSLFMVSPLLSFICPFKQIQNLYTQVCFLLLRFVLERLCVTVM
The conditions noted are these: protein: recombinant; tags: N-terminal GST; dsDNA, one strand shown. The procedure, abridged: as §1

For the next assay, the target named is T4, ETV2 (Homo sapiens, UniProt O00321 1-342).
T4 sequence: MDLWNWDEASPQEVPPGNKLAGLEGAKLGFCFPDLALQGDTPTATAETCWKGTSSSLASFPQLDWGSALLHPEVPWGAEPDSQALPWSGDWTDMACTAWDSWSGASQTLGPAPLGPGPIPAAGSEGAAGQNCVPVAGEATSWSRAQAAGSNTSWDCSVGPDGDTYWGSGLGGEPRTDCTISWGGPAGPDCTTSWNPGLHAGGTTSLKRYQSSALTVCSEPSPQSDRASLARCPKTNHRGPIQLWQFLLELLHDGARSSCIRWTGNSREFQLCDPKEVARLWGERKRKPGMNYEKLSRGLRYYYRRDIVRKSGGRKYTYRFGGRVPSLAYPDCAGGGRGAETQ
The conditions noted are these: protein: recombinant; tags: N-terminal GST; dsDNA, one strand shown. In outline: as §1

The target of another assay is T5, ELF3 (Homo sapiens, UniProt P78545 1-371).
T5 sequence: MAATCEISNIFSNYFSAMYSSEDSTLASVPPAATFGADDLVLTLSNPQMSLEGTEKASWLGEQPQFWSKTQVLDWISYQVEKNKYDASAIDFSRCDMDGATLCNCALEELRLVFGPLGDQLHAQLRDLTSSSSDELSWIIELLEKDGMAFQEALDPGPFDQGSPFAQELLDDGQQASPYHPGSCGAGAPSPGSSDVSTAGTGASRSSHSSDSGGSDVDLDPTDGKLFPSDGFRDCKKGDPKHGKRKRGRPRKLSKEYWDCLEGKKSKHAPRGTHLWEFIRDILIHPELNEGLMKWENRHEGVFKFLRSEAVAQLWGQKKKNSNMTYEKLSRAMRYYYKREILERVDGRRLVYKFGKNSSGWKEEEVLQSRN
To be noted: protein: recombinant; tags: N-terminal GST; dsDNA, one strand shown. In outline: as §1

The target in a further assay is CRX (Homo sapiens, UniProt O43186 1-299). To be noted: protein: recombinant; tags: N-terminal GST; dsDNA, one strand shown. In outline: as §1
Chain of CRX (O43186 whole entry): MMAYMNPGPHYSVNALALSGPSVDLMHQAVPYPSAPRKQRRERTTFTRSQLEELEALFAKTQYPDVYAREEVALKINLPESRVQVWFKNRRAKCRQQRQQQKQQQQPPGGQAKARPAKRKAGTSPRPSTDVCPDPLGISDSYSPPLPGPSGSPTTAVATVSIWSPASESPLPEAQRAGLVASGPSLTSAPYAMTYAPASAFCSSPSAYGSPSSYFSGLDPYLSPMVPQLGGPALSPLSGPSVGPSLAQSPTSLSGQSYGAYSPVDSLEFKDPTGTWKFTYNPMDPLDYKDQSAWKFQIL
The target of the next assay is ETV1 (Homo sapiens, UniProt P50549 1-477). To be noted: protein: recombinant; tags: N-terminal GST; dsDNA, one strand shown. In outline:
as §1

In another assay the target is T6, ERF (Homo sapiens, UniProt P50548 1-548).
T6 sequence: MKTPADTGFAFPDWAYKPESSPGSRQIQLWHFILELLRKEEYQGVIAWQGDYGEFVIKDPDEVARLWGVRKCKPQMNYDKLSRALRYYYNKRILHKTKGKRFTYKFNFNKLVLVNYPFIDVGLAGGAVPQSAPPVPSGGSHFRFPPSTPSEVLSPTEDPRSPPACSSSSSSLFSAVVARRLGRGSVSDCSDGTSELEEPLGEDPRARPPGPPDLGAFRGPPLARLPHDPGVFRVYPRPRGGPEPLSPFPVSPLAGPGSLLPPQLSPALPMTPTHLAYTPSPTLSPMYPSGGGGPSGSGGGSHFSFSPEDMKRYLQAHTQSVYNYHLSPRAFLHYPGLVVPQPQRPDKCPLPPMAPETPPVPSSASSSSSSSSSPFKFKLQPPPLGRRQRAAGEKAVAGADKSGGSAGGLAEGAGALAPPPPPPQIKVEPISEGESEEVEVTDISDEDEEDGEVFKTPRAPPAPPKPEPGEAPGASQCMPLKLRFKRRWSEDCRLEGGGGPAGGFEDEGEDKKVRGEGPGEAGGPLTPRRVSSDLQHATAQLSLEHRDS
To be noted: protein: recombinant; tags: N-terminal GST; dsDNA, one strand shown. The procedure, abridged:
as §1

The target in a further assay is T7, ETV3L (Homo sapiens, UniProt Q6ZN32 1-361).
T7 sequence: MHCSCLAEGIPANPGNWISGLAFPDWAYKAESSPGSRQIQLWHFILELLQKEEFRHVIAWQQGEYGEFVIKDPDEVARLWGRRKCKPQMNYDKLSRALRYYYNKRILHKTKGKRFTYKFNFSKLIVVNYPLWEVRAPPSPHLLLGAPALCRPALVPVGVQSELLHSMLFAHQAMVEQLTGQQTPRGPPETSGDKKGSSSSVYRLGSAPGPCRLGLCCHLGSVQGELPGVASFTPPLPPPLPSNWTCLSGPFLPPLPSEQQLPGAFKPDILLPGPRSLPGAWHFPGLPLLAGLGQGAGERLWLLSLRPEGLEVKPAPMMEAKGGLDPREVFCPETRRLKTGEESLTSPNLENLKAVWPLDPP
The conditions noted are these: protein: recombinant; tags: N-terminal GST; dsDNA, one strand shown. The procedure, abridged: as §1

Another assay has as its target T8, ETS2 (Homo sapiens, UniProt P15036 1-469).
T8 sequence: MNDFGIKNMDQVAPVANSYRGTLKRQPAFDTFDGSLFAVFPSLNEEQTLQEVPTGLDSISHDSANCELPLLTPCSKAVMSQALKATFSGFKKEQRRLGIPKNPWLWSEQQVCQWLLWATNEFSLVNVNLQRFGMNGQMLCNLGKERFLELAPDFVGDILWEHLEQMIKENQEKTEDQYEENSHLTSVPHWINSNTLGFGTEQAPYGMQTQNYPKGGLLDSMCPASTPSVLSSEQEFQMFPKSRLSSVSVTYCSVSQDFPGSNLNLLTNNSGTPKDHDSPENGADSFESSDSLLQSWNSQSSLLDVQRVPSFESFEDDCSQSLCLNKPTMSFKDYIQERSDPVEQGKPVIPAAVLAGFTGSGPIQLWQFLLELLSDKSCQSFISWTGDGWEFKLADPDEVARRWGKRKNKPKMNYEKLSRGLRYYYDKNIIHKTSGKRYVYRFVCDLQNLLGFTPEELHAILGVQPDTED
The conditions noted are these: protein: recombinant; tags: N-terminal GST; dsDNA, one strand shown. The procedure, abridged: as §1

Another assay concerns the target T9, SPDEF (Homo sapiens, UniProt O95238 1-335).
T9 sequence: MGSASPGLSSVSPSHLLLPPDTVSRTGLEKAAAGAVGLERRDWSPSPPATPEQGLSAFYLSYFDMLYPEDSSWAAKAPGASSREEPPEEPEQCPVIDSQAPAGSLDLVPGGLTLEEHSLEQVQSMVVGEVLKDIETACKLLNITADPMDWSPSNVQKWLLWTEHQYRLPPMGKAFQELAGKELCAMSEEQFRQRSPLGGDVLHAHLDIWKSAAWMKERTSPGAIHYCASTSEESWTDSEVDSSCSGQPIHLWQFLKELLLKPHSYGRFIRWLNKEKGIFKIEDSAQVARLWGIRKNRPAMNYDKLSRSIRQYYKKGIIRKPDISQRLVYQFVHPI
The conditions noted are these: protein: recombinant; tags: N-terminal GST; dsDNA, one strand shown. The procedure, abridged:
as §1

For the next assay, the target named is T10, ETV7 (Homo sapiens, UniProt Q9Y603 1-341).
T10 sequence: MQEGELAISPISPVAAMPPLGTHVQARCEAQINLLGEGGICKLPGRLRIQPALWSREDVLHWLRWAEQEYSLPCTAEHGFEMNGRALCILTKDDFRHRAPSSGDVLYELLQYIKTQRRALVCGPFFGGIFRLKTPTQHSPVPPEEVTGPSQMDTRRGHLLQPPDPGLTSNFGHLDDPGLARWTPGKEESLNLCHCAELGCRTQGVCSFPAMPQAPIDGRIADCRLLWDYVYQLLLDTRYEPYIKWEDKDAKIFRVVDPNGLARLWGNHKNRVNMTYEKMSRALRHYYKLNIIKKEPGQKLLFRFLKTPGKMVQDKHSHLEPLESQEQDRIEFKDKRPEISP
The conditions noted are these: protein: recombinant; tags: N-terminal GST; dsDNA, one strand shown. The procedure, abridged: as §1

Another assay has as its target T11, ELF5 (Homo sapiens, UniProt Q9UKW6-2 1-255).
T11 sequence: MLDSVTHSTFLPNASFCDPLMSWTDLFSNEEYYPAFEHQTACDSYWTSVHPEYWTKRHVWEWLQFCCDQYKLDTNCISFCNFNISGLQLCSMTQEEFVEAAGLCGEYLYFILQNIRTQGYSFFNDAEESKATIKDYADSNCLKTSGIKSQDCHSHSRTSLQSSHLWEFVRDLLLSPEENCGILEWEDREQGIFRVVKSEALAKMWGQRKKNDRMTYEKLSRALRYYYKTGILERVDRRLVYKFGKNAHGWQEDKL
To be noted: protein: recombinant; tags: N-terminal GST; dsDNA, one strand shown. The procedure, abridged:
as §1

The target in the next assay is T12, ETV3 (Homo sapiens, UniProt P41162-2 1-143).
T12 sequence: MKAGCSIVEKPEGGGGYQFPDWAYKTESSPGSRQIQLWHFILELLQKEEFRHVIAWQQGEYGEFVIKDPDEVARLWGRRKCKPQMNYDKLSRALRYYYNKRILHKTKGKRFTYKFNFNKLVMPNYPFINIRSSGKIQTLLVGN
The conditions noted are these: protein: recombinant; tags: N-terminal GST; dsDNA, one strand shown. In outline:
as §1

In the next assay the target is ETV6 (Homo sapiens, UniProt P41212 1-452). The conditions noted are these: protein: recombinant; tags: N-terminal GST; dsDNA, one strand shown. In outline: as §1
Chain of ETV6 (P41212 whole entry): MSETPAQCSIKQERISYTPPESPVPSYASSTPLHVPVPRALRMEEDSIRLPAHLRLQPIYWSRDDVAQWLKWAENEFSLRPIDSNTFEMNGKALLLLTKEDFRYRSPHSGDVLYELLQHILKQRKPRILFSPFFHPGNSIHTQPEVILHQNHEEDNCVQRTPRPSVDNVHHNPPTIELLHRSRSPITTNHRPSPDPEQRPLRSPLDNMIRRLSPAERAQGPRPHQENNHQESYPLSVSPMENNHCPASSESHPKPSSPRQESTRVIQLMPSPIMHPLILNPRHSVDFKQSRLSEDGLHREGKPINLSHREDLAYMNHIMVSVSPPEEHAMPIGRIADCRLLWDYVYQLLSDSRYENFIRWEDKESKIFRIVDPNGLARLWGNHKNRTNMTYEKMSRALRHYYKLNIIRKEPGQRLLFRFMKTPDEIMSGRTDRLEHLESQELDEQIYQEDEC

Chain of HSF1 (Q00613 whole entry): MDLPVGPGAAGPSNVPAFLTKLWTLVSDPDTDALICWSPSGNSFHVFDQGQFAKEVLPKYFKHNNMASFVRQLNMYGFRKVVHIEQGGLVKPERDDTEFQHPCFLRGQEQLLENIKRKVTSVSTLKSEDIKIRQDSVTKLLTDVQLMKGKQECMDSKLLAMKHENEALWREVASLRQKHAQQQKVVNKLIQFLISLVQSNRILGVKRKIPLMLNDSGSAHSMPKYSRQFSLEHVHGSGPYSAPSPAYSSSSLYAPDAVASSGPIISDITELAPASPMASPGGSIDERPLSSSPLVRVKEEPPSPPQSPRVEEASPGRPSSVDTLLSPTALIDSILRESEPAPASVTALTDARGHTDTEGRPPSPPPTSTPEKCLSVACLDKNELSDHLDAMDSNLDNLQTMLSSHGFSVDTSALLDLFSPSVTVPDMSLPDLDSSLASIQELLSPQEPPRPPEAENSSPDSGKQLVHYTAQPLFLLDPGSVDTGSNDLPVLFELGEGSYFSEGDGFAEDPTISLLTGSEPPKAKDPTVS
Chain of ETV5 (P41161 whole entry): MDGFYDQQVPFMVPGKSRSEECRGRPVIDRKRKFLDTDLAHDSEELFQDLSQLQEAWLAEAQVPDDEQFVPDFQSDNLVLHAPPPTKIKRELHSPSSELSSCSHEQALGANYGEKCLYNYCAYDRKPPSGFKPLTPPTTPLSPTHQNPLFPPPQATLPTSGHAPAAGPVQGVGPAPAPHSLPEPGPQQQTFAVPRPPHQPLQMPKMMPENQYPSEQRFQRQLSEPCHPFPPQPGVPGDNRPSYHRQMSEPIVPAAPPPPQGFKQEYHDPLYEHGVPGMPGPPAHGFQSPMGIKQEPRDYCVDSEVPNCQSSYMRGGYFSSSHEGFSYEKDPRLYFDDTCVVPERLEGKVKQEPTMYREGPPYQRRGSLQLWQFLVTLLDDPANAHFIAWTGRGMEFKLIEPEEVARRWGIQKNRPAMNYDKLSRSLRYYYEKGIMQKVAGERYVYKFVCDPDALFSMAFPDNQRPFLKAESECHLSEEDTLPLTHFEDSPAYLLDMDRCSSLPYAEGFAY
Chain of ELF4 (Q99607 whole entry): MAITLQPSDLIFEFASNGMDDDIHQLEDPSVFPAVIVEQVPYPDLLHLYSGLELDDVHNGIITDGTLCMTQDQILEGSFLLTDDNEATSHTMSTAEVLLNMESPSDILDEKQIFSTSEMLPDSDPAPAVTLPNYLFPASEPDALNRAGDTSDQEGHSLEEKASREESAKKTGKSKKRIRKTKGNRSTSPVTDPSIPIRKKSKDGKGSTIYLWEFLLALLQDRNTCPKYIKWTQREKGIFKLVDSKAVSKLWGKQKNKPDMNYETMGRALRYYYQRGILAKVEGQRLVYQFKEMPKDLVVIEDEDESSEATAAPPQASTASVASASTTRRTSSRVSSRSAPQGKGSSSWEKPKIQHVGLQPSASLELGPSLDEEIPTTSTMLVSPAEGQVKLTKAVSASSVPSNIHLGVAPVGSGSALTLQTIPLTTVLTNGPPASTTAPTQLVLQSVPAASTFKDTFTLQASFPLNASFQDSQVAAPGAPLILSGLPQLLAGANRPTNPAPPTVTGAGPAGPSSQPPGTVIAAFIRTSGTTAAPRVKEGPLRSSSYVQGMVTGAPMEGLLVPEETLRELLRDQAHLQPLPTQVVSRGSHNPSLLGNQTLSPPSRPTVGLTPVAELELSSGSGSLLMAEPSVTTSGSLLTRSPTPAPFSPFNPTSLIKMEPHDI
Chain of ETV1 (P50549 whole entry): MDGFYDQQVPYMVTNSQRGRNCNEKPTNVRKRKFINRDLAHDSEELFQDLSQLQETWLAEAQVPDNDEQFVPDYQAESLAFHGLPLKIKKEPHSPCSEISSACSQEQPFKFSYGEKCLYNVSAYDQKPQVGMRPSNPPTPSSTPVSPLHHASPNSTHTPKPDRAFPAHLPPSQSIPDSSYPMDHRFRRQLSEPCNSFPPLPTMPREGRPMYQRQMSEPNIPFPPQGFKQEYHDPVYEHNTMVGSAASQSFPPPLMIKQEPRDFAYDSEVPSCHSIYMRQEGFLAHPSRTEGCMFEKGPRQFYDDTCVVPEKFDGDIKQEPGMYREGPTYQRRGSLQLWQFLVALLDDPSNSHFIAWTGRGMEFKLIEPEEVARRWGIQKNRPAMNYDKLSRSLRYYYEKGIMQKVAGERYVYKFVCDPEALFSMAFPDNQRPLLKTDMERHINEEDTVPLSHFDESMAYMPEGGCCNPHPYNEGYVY

For the sequence TATCCT, the binding signal in the assay with FEV is 1.94 fold enrichment (6-mer frequency, TF over GST control); with ETV5, 1.95 fold enrichment (6-mer frequency, TF over GST control); with HSF1 it was 1.72 fold enrichment (6-mer frequency, TF over GST control); with SPIC, 1.87 fold enrichment (6-mer frequency, TF over GST control); with ELF4, 1.65 fold enrichment (6-mer frequency, TF over GST control); in the assay with ELK4 it was 1.83 fold enrichment (6-mer frequency, TF over GST control). Moreover, the binding signal was 1.93 fold enrichment (6-mer frequency, TF over GST control) with ETV2; 1.59 fold enrichment (6-mer frequency, TF over GST control) with ELF3; 2.28 fold enrichment (6-mer frequency, TF over GST control) with CRX; 1.72 fold enrichment (6-mer frequency, TF over GST control) with ETV1; 1.67 fold enrichment (6-mer frequency, TF over GST control) in the assay with ERF; 1.82 fold enrichment (6-mer frequency, TF over GST control) with ETV3L. Also, the binding signal was 1.81 fold enrichment (6-mer frequency, TF over GST control) with ETS2; 2.67 fold enrichment (6-mer frequency, TF over GST control) in the assay with SPDEF; 1.67 fold enrichment (6-mer frequency, TF over GST control) with ETV7; 2.65 fold enrichment (6-mer frequency, TF over GST control) with ELF5; 1.8 fold enrichment (6-mer frequency, TF over GST control) with ETV3; 1.82 fold enrichment (6-mer frequency, TF over GST control) with ETV6.
